PubChem BioAssay (NCATS)
Inconclusive results are not listed. Activity calls are given as the source filed them. Calls come from the whole dose curve; as a rule, active = well fitted activation curve with a large enough effect; inconclusive = small, poorly fitted or top-dose-only effect, or effect the other way; inactive = flat fitted curve, though single readings scatter.

Experiment: Cellular Toxicity (caspase-3) NIH 3T3 (AID 666);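 note: caspase signal read after 16 h compound exposure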
Settings: NIH 3T3 caspase-3 activation, apoptosis/toxicity, 0% DMSO, 100% is 100 µM tamoxifen; series mostly up to 92.2 µM; caspase-3 activation: at the top concentration
Text: NIH Chemical Genomics Center [NCGC]
NIH Molecular Libraries Screening Centers Network [MLSCN]
National Institutes of Environmental Health Sciences [NIEHS]
National Toxicology Program [NTP]
We have developed a 1536-well cell-based assay for quantitative high throughput screening (qHTS) against a number of cell lines to determine in vitro caspase 3/7 of small molecules. This particular assay uses the NIH 3T3 cell line which is derived from mouse fibroblasts.
NCGC Assay Protocol Summary:
The Caspase-Glo 3/7 assay (Promega) is a homogeneous method to measure caspase-3 and caspase-7 activities in cultured cells. The quantitation of caspase 3/7 activity is based on the cleavage of a peptide-aminoluciferin substrate. After caspase cleaves the substrate the free aminoluciferin is liberated and serves as the substrate of luciferase, which generates the light. The luminescent signal is proportional to amount of caspase 3/7 activity present.
Using the Caspase-Glo 3/7 assay, the amount of caspase 3/7 activity was measured in the NIH 3T3 cell line with complete culture medium following compound treatment for 16 hours. The assay was performed in opaque white 1536-well plates. In the screen, tamoxifen and doxorubicin were used as positive controls. Library compounds were measured for their ability to cause the activation of caspase 3/7 in the cell line, as reflected by an increase in luminescence signal, in a concentration-dependent manner. Data were normalized to the controls for basal activity (DMSO only) and 100% stimulation (100 uM tamoxifen). AC50 values were determined from concentration-response data modeled with the standard Hill equation.
qHTS protocol for caspase 3/7 assay in NIH 3T3 cells
[Step] [Parameter] [Value] [Description]
1. Reagent; 5 uL; 1000 NIH 3T3 cells/well
2. Time; 5 hr; 37 °C incubation
4. Controls; 23 nL; Tamoxifen 0.23 uM to 100 uM & Doxorubicin 7.0 pM to 100 uM
5. Time; 16 hr; 37 °C incubation
6. Reagent; 5 uL; Caspase-Glo 3/7 reagent
7. Time; 20 min; Room Temperature
8. Detection; Luminescence; Viewlux plate reader
Keywords: caspase 3/7, apoptosis, NIH 3T3 cell line, luminescence, NTPHTS, NTPHTS_NCGC, NIEHS, EPA, DSSTox, MLSMR, MLSCN, NIH Roadmap, qHTS, NCGC

| SMILES | caspase-3 activation | outcome |
| --- | --- | --- |
| CC(C)(C)NC(=O)[C@@H]1C[C@@H]2CCCC[C@@H]2CN1C[C@@H](O)[C@H](Cc1ccccc1)NC(=O)[C@H](CC(N)=O)NC(=O)c1ccc2ccccc2n1 | 0.491% (inactive) | – |
| Cc1ccccc1 | – | inactive |
| O=CCCCC=O | -1.09% (inactive) | – |
| CC1=C2[C@@H]([C@H](C)CC[C@H]2/C=C(\C)C(=O)O)[C@H](O)C1 | -1.98% (inactive) | – |
| CC(O)CO (stereo unspecified) | – | inactive |
| CCCCCCCC(=O)O | – | inactive |
| CC(C)=O | -0.933% (inactive) | – |
| CCOc1ccc2c(c1)C(C)=CC(C)(C)N2 | 1.08% (inactive) | – |
| Nc1ccn([C@H]2CS[C@@H](CO)O2)c(=O)n1 | -0.825% (inactive) | – |
| O=C(O)CCC(=O)C(=O)O | -4.92% (inactive) | – |
| CCCCCCCC/C=C\CCCCCCCC(=O)O | -0.374% (inactive) | – |
| O=S(=O)(O)O | – | inactive |
| CC1=C(/C=C/C(C)=C/C=C/C(C)=C/CO)C(C)(C)CCC1 | 5.16% (inactive) | – |
| CCCCC/C=C\C/C=C\CCCCCCCC(=O)O | 0.945% (inactive) | – |
| CCOC(C)=O | -0.119% (inactive) | – |
| IC(I)I | -5.68% (inactive) | – |
